According to PubChem BioAssay AID1159580 (chemical genetic matrix, 2015):
Out of some 5,500 compounds screened, about 2,000 (36%) were called active. About 18% were inconclusive and are not listed. Cut-off read from the data, not from the text of the source: active = normalized growth mostly below about 0.91 (no sharp cut-off); inconclusive = no clear call, values can overlap the other calls; inactive = mostly above about 0.92. The list shows a part of the results.

Experiment: chemical genetic growth profiling, strain panel (AID 1159580);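 note: tested at 20 µM; growth read once vehicle control cultures reached saturation at 30 °C; 1 = growth at the plate median or of vehicle wells; lower values mean less growth of the strain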
Settings: growth OD
[1] = S. cerevisiae deletion strains, locus YBR021W, strain FUR4, stronger effect = lower value
[2] = S. cerevisiae deletion strains, locus YBR229C, strain ROT2, stronger effect = lower value
[3] = S. cerevisiae deletion strains, locus YCL029C, strain bik1, stronger effect = lower value
[4] = S. cerevisiae deletion strains, locus YDL035C, strain GPR1, stronger effect = lower value
[5] = S. cerevisiae deletion strains, locus YDL074C, strain BRE1, stronger effect = lower value
[6] = S. cerevisiae deletion strains, locus YDL101C, strain DUN1, stronger effect = lower value
[7] = S. cerevisiae deletion strains, locus YDL185W, strain tfp1, stronger effect = lower value
[8] = S. cerevisiae deletion strains, locus YDL192W, strain arf1, stronger effect = lower value
[9] = S. cerevisiae deletion strains, locus YDR101C, strain arx1, stronger effect = lower value
[10] = S. cerevisiae deletion strains, locus YDR150W, strain NUM1, stronger effect = lower value
[11] = S. cerevisiae deletion strains, locus YDR162C, strain NBP2, stronger effect = lower value
[12] = S. cerevisiae deletion strains, locus YDR318W, strain mcm21, stronger effect = lower value
[13] = S. cerevisiae deletion strains, locus YDR388W, stronger effect = lower value
[14] = S. cerevisiae deletion strains, locus YDR502C, strain sam2, stronger effect = lower value
[15] = S. cerevisiae deletion strains, locus YEL061C, strain CIN8, stronger effect = lower value
[16] = S. cerevisiae deletion strains, locus YER110C, stronger effect = lower value
[17] = S. cerevisiae deletion strains, locus YER155C, strain BEM2, stronger effect = lower value
[18] = S. cerevisiae deletion strains, locus YER167W, strain BCK2, stronger effect = lower value
[19] = S. cerevisiae deletion strains, locus YGL078C, strain dbp3, stronger effect = lower value
[20] = S. cerevisiae deletion strains, locus YGL086W, strain mad1, stronger effect = lower value
[21] = S. cerevisiae deletion strains, locus YGL248W, strain PDE1, stronger effect = lower value
[22] = S. cerevisiae deletion strains, locus YGR135W, strain pre9, stronger effect = lower value
[23] = S. cerevisiae deletion strains, locus YGR229C, strain SMI1, stronger effect = lower value
[24] = S. cerevisiae deletion strains, locus YGR252W, strain gcn5, stronger effect = lower value
[25] = S. cerevisiae deletion strains, locus YHR030C, strain SLT2, stronger effect = lower value
[26] = S. cerevisiae deletion strains, locus YHR079C, strain IRE1 (second series), stronger effect = lower value
[27] = S. cerevisiae deletion strains, locus YHR094C, strain hxt1, stronger effect = lower value
[28] = S. cerevisiae deletion strains, locus YHR129C, strain ARP1, stronger effect = lower value
[29] = S. cerevisiae deletion strains, locus YHR200W, strain rpn10, stronger effect = lower value
[30] = S. cerevisiae deletion strains, locus YIL066C, strain RNR3, stronger effect = lower value
[31] = S. cerevisiae deletion strains, locus YIL073C, strain SPO22, stronger effect = lower value
[32] = S. cerevisiae deletion strains, locus YIL125W, strain kgd1, stronger effect = lower value
[33] = S. cerevisiae deletion strains, locus YIR030C, strain dcg1, stronger effect = lower value
[34] = S. cerevisiae deletion strains, locus YJL095W, strain BCK1, stronger effect = lower value
[35] = S. cerevisiae deletion strains, locus YJL134W, strain LCB3, stronger effect = lower value
[36] = S. cerevisiae deletion strains, locus YJL168C, strain set2, stronger effect = lower value
[37] = S. cerevisiae deletion strains, locus YJL187C, strain SWE1 (second series), stronger effect = lower value
[38] = S. cerevisiae deletion strains, locus YJR043C, strain POL32, stronger effect = lower value
[39] = S. cerevisiae deletion strains, locus YKL009W, strain mrt4, stronger effect = lower value
[40] = S. cerevisiae deletion strains, locus YKL068W, stronger effect = lower value
[41] = S. cerevisiae deletion strains, locus YKL085W, strain MDH1 (second series), stronger effect = lower value
[42] = S. cerevisiae deletion strains, locus YKL085W, strain MDH1, stronger effect = lower value
[43] = S. cerevisiae deletion strains, locus YKL190W, strain CNB1, stronger effect = lower value
[44] = S. cerevisiae deletion strains, locus YKR001C, strain vps1, stronger effect = lower value
[45] = S. cerevisiae deletion strains, locus YLR039C, strain RIC1, stronger effect = lower value
[46] = S. cerevisiae deletion strains, locus YLR058C, strain SHM2, stronger effect = lower value
[47] = S. cerevisiae deletion strains, locus YLR102C, strain apc9, stronger effect = lower value
[48] = S. cerevisiae deletion strains, locus YLR268W, strain sec22, stronger effect = lower value
[49] = S. cerevisiae deletion strains, locus YLR330W, strain CHS5, stronger effect = lower value
[50] = S. cerevisiae deletion strains, locus YLR371W, strain rom2, stronger effect = lower value
[51] = S. cerevisiae deletion strains, locus YLR418C, strain cdc73, stronger effect = lower value
[52] = S. cerevisiae deletion strains, locus YML016C, strain PPZ1, stronger effect = lower value
[53] = S. cerevisiae deletion strains, locus YML032C, strain rad52, stronger effect = lower value
[54] = S. cerevisiae deletion strains, locus YML124C, strain tub3, stronger effect = lower value
[55] = S. cerevisiae deletion strains, locus YMR078C, strain ctf18, stronger effect = lower value
[56] = S. cerevisiae deletion strains, locus YMR223W, strain ubp8, stronger effect = lower value
[57] = S. cerevisiae deletion strains, locus YMR307W, strain GAS1, stronger effect = lower value
[58] = S. cerevisiae deletion strains, locus YNL067W, strain RPL9B, stronger effect = lower value
[59] = S. cerevisiae deletion strains, locus YNL153C, strain GIM3, stronger effect = lower value
[60] = S. cerevisiae deletion strains, locus YNL233W, strain BNI4, stronger effect = lower value
[61] = S. cerevisiae deletion strains, locus YNL250W, strain rad50, stronger effect = lower value
[62] = S. cerevisiae deletion strains, locus YNL271C, strain bni1, stronger effect = lower value
[63] = S. cerevisiae deletion strains, locus YNL298W, strain CLA4, stronger effect = lower value
[64] = S. cerevisiae deletion strains, locus YNL307C, strain MCK1, stronger effect = lower value
[65] = S. cerevisiae deletion strains, locus YNR052C, strain pop2, stronger effect = lower value
[66] = S. cerevisiae deletion strains, locus YOL006C, strain TOP1, stronger effect = lower value
[67] = S. cerevisiae deletion strains, locus YOL012C, strain htz1
[68] = S. cerevisiae deletion strains, locus YOL147C, strain pex11, stronger effect = lower value
[69] = S. cerevisiae deletion strains, locus YOR061W, strain CKA2, stronger effect = lower value
[70] = S. cerevisiae deletion strains, locus YOR069W, strain VPS5, stronger effect = lower value
[71] = S. cerevisiae deletion strains, locus YOR136W, strain idh2, stronger effect = lower value
[72] = S. cerevisiae deletion strains, locus YOR144C, strain elg1, stronger effect = lower value
[73] = S. cerevisiae deletion strains, locus YOR184W, strain ser1, stronger effect = lower value
[74] = S. cerevisiae deletion strains, locus YOR316C, strain cot1, stronger effect = lower value
[75] = S. cerevisiae deletion strains, locus YPR119W, strain clb2, stronger effect = lower value
[76] = S. cerevisiae deletion strains, locus YPR141C, strain kar3, stronger effect = lower value
[77] = S. cerevisiae deletion strains, locus YPR163C, strain tif3, stronger effect = lower value
[78] = S. cerevisiae deletion strains, locus YPR167C, strain met16, stronger effect = lower value
[79] = S. cerevisiae deletion strains, strain wtn01, stronger effect = lower value

Measured: normalized growth

COc1ccc(-c2c(O)c3cc4c(c(CC=C(C)C)c3oc2=O)OC(C)(C)CC4)cc1
inactive: [1] 1.01 | [2] 0.996 | [3] 1.02 | [4] 1.01 | [5] 1.03 | [6] 1.01 | [7] 1.03 | [8] 1.03 | [9] 1.01 | [10] 1.01 | [11] 0.993 | [12] 1.01 | [13] 1.02 | [14] 1.02 | [15] 1.01 | [16] 1.03 | [17] 1.01 | [18] 1.01 | [19] 1.01 | [20] 1.03 | [21] 1 | S. cerevisiae deletion strains, locus YGR078C, strain PAC10, stronger effect = lower value 1.01 | [22] 1.03 | [23] 1.02 | [24] 1.02 | [25] 1.01 | [26] 1.01 | [27] 1.02 | [28] 1.01 | [29] 1 | [30] 1.01 | [31] 1.06 | [32] 1.02 | [33] 1.01 | [34] 1.01 | [35] 1.01 | [36] 1.02 | [37] 1.01 | [38] 1.01 | [39] 1.11 | [40] 1.01 | [41] 1.01 | [42] 1.01 | [43] 1 | [44] 1.02 | [45] 1.02 | [46] 1.01 | [47] 1.01 | S. cerevisiae deletion strains, locus YLR262C, strain YPT6, stronger effect = lower value 1.07 | [48] 1.02 | [49] 1.02 | S. cerevisiae deletion strains, locus YLR342W, strain FKS1 (second series), stronger effect = lower value 1.02 | [50] 1.02 | [51] 1.01 | [52] 1.01 | [53] 1.02 | [54] 1.01 | [55] 1.02 | [56] 1.01 | S. cerevisiae deletion strains, locus YMR263W, strain SAP30, stronger effect = lower value 1.01 | [57] 1.08 | [58] 1.01 | S. cerevisiae deletion strains, locus YNL128W, strain TEP1, stronger effect = lower value 1 | [59] 1 | [60] 1 | [61] 1.02 | [62] 1.01 | [63] 1.01 | [64] 1.02 | [65] 1.02 | [66] 1.17 | [67] 1.44 | [68] 1 | [69] 1 | [70] 1.01 | [71] 1.02 | [72] 0.999 | [73] 0.993 | [74] 1.02 | S. cerevisiae deletion strains, locus YPL241C, strain CIN2, stronger effect = lower value 1.01 | [75] 1.02 | [76] 1.02 | [77] 1.01 | [78] 1.01 | [79] 1.01

COc1c(CC=C(C)C)c2c(c3oc(=O)c(-c4ccc(OC(C)=O)cc4)c(OC(C)=O)c13)C=CC(C)(C)O2
inactive: S. cerevisiae deletion strains, locus YAL013W, strain DEP1, stronger effect = lower value 0.996 | [1] 0.986 | [2] 1.03 | [3] 1.02 | [4] 1.04 | [5] 1.08 | [6] 1.03 | [7] 1.02 | [8] 1.05 | [9] 1.01 | [11] 1.04 | [12] 1.02 | [13] 1.02 | [14] 1.03 | [16] 1.01 | [17] 1.01 | [18] 1.02 | [19] 1 | [20] 1.03 | [21] 1.08 | [22] 1.02 | [24] 1.1 | [26] 1.02 | [27] 1 | [28] 1 | [29] 1.03 | [30] 1.02 | [31] 1.06 | [32] 1.02 | [33] 0.996 | [34] 1.12 | [35] 1.01 | [36] 0.997 | [37] 1.03 | [38] 1.07 | S. cerevisiae deletion strains, locus YJR075W, strain HOC1, stronger effect = lower value 1.03 | [40] 0.995 | [41] 1.01 | [42] 1.01 | [43] 0.997 | [44] 1.05 | [45] 1.12 | [46] 1.04 | [47] 1 | [48] 1.04 | [49] 1.02 | [50] 1.05 | [51] 1.08 | [52] 1.03 | [53] 1.01 | [54] 0.994 | [55] 1 | [56] 1.03 | [57] 1.15 | [58] 1 | [59] 1.03 | [60] 1.06 | [61] 0.989 | [62] 1.01 | [63] 1.01 | [64] 1 | [65] 1.01 | [66] 1.17 | [67] 1.04 | [68] 1.02 | [69] 1.02 | [70] 1.02 | [71] 1 | [72] 1.01 | [73] 1.04 | [74] 1.01 | [75] 1 | [76] 1 | [77] 1.02 | [78] 1 | [79] 1.04 | S. cerevisiae strains, strain wild type, stronger effect = lower value 1.02

COc1c(CC=C(C)C)c2c(c3oc(=O)c(-c4ccc(O)cc4)c(O)c13)C=CC(C)(C)O2
inactive: [1] 0.918 | [2] 1.01 | [4] 0.918 | [6] 0.964 | [7] 1.03 | [9] 0.92 | [10] 1.03 | [11] 0.875 | [13] 0.975 | [14] 0.94 | [15] 0.968 | [16] 0.986 | [18] 0.951 | [19] 1 | [20] 0.937 | [21] 0.921 | [22] 0.989 | [24] 1.02 | [25] 0.974 | [26] 0.979 | [27] 0.976 | [30] 0.903 | [31] 0.952 | [32] 0.957 | [33] 0.953 | [35] 1.01 | [36] 0.961 | [37] 0.945 | [38] 0.947 | [39] 0.985 | [40] 1.01 | [41] 0.958 | [42] 0.958 | [45] 0.889 | [46] 0.912 | [47] 0.978 | [52] 0.992 | [54] 0.983 | [55] 0.98 | [56] 0.925 | [57] 0.773 | [58] 0.97 | [59] 0.922 | [60] 0.881 | [61] 1.04 | [62] 0.998 | [63] 0.989 | S. cerevisiae deletion strains, locus YNL322C, strain KRE1, stronger effect = lower value 0.972 | [65] 0.917 | [66] 0.779 | [67] 0.812 | [69] 0.982 | [70] 0.997 | [71] 0.934 | [72] 0.968 | [74] 0.976 | [75] 0.977 | [76] 1 | [78] 0.938 | [79] 0.905
active: [3] 0.841 | [5] 0.687 | [8] 0.875 | [12] 0.896 | [17] 0.752 | [23] 0.722 | [28] 0.899 | [29] 0.908 | [34] 0.74 | [44] 0.869 | [48] 0.853 | [50] 0.769 | [51] 0.649 | [53] 0.896 | [64] 0.677 | [68] 0.902 | [73] 0.476 | [77] 0.84
